Source: the supplement of paper PMC12494721
Structures can show the parent of a compound that is named as a salt.

How the values were obtained:
Conditions in all cases: incubation time: 27 h, anaerobic, 37 °C;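 for the amine columns active = adjusted P below 0.05 in both replicates with a change the same way and a mean fold change under 0.8 or over 1.25; inactive = the rest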
[1] = tested on: Clostridium sporogenes DSM 1664; assay: growth (OD595) fold change vs plate DMSO controls (fold change (ratio)); higher = more growth
Outline: (§1)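 The reported measure is growth: the fold change against the median of DMSO controls on the plate. Absorbance at 595 nm from anaerobic 96-well mGAM cultures grown for 27 h at 37 °C was blank-subtracted, corrected for background with 20 µM compound solutions in water, and converted to OD with a calibration factor of 5. Fold changes above 1.5 appear as NA, and values are the mean of 2 biological replicates.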

[2] = tested on: Escherichia coli IAI1; assay: as above
Outline: as §1

[3] = tested on: Klebsiella aerogenes DSM 30053; assay: as above
Outline: as §1

[4] = tested on: Ruminococcus gnavus DSM 108212; assay: as above
Outline: as §1

[5] = tested on: Klebsiella aerogenes DSM 30053; assay: fold change of Histamine concentration vs plate DMSO controls (fold change (ratio)); higher = more amine produced, active = hit call of the paper (significant change in both replicates, either direction)
Outline: (§2)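 Each value is the fold change relative to DMSO-only wells on the same plate. Four gut bacterial strains were grown anaerobically in mGAM at 37 °C for 27 h in 80 µL wells, starting at OD 0.1 before a 1:1 dilution, with compounds at 20 µM final (sweeteners 50 µM). Whole cultures were extracted with cold acetonitrile/methanol containing 0.1% formic acid, centrifuged, and amines were quantified by LC–triple-quadrupole MS (dynamic MRM) against external calibration curves with within-batch drift correction. Values are means of 2 biological replicates.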

[6] = tested on: Clostridium sporogenes DSM 1664; assay: fold change of Tryptamine concentration vs plate DMSO controls (fold change (ratio)); higher = more amine produced, active = hit call of the paper (significant change in both replicates, either direction)
Outline: as §2

[7] = tested on: Ruminococcus gnavus DSM 108212; assay: as above
Outline: as §2

[8] = tested on: Escherichia coli IAI1; assay: fold change of Putrescine concentration vs plate DMSO controls (fold change (ratio)); higher = more amine produced, active = hit call of the paper (significant change in both replicates, either direction)
Outline: as §2

[9] = tested on: Klebsiella aerogenes DSM 30053; assay: as above
Outline: as §2

[10] = tested on: Escherichia coli IAI1; assay: fold change of Cadaverine concentration vs plate DMSO controls (fold change (ratio)); higher = more amine produced, active = hit call of the paper (significant change in both replicates, either direction)
Outline: as §2

[11] = tested on: Klebsiella aerogenes DSM 30053; assay: as above
Outline: as §2

[12] = tested on: Ruminococcus gnavus DSM 108212; assay: fold change of 2-Phenylethylamine concentration vs plate DMSO controls (fold change (ratio)); higher = more amine produced, active = hit call of the paper (significant change in both replicates, either direction)
Outline: as §2

SMILES | growth [1] | growth [2] | growth [3] | growth [4] | fold change of Histamine concentration [5] | fold change of Tryptamine concentration [6] | fold change of Tryptamine concentration [7] | fold change of Putrescine concentration [8] | fold change of Putrescine concentration [9] | fold change of Cadaverine concentration [10] | fold change of Cadaverine concentration [11] | fold change of 2-Phenylethylamine concentration [12]
C=CC1=C(C(=O)O)N2C(=O)[C@@H](NC(=O)/C(=N\O)c3csc(N)n3)[C@H]2SC1 [Cefdinir] (20 µM) | 0 | 0 | 0.757 | 0 | 1.22 (inactive) | 0.0307 (active) | 0.04 (active) | 0.208 (active) | 0.979 (inactive) | 0.77 (inactive) | 1.03 (inactive) | 0.0439 (active)
C[C@H](N)[C@H](O)c1cccc(O)c1 [Metaraminol bitartrate] (20 µM) | 1.04 | 0.987 | 1.09 | 0.95 | 1.04 (inactive) | 1.05 (inactive) | 1.08 (inactive) | 1.02 (inactive) | 1.02 (inactive) | 0.982 (inactive) | 0.998 (inactive) | 1.12 (inactive)
CCOC(=O)O[C@]1(C(=O)OCCl)CC[C@H]2[C@@H]3CCC4=CC(=O)C=C[C@]4(C)[C@H]3[C@@H](O)C[C@@]21C [Loteprednol etabonate] (20 µM) | 1.29 | 1.26 | 1.08 | 1.08 | 0.899 (inactive) | 1.03 (inactive) | 1.01 (inactive) | 1.25 (inactive) | 1 (inactive) | 0.955 (inactive) | 1.01 (inactive) | 1.02 (inactive)
CN1CCN(c2c(F)cc3c(=O)c(C(=O)O)cn4c3c2SCC4)CC1 [Rufloxacin] (20 µM) | 0.0133 | 0.0641 | 0.299 | 0.953 | 0.201 (active) | 0.0518 (active) | 0.901 (inactive) | 0.875 (inactive) | 1.18 (inactive) | 0.26 (active) | 0.997 (inactive) | 0.952 (inactive)
Cn1c(=O)c2c(ncn2CC2OCCO2)n(C)c1=O [Doxofylline] (20 µM) | 1.05 | 0.975 | 0.973 | 1.18 | 1.08 (inactive) | 1.05 (inactive) | 1.06 (inactive) | 0.999 (inactive) | 1.01 (inactive) | 1 (inactive) | 0.993 (inactive) | 1.1 (inactive)
O=C(O)c1cn(-c2ccc(F)cc2)c2cc(N3CCNCC3)c(F)cc2c1=O [Sarafloxacin] (20 µM) | 0.012 | 0.0263 | 0.182 | 0.896 | 0.129 (active) | 0.0563 (active) | 0.8 (inactive) | 0.832 (inactive) | 0.651 (active) | 0.244 (active) | 0.969 (inactive) | 0.894 (inactive)
CN1CCCN=C1/C=C/c1cccc(O)c1 [Oxantel pamoate] (20 µM) | 1.1 | 1.04 | 1.03 | 0.853 | 0.924 (inactive) | 1.05 (inactive) | 1.06 (inactive) | 1.03 (inactive) | 0.967 (inactive) | 1.01 (inactive) | 1.01 (inactive) | 1.08 (inactive)
CC1COc2ccccc2N1C(=O)C(Cl)Cl (configuration not stated) (20 µM) | 0.957 | 1.02 | 1.02 | 0.965 | 1.02 (inactive) | 1.02 (inactive) | 1.06 (inactive) | 0.986 (inactive) | 0.941 (inactive) | 1.04 (inactive) | 1.05 (inactive) | 1.11 (inactive)
CCC(=O)c1ccc(O)cc1 [Paroxypropione] (20 µM) | 0.967 | 0.989 | 0.996 | 1 | 1.03 (inactive) | 0.946 (inactive) | 1.02 (inactive) | 1.01 (inactive) | 1.02 (inactive) | 1.01 (inactive) | 1.01 (inactive) | 0.952 (inactive)
COc1cccc2c1C(=O)c1c(O)c3c(c(O)c1C2=O)C[C@@](O)(C(C)=O)C[C@@H]3O[C@H]1C[C@H](N)[C@H](O)[C@H](C)O1 [Daunorubicin hydrochloride] (20 µM) | 0.967 | 0.972 | 0.997 | 1.13 | 1.01 (inactive) | 0.941 (inactive) | 0.986 (inactive) | 0.988 (inactive) | 1.02 (inactive) | 1.09 (inactive) | 1.04 (inactive) | 0.967 (inactive)
c1ccc2[nH]c(-c3cscn3)nc2c1 [Tiabendazole] (20 µM) | 1.06 | 0.991 | 0.899 | 0.962 | 1.12 (inactive) | 1.01 (inactive) | 1.02 (inactive) | 0.997 (inactive) | 0.964 (inactive) | 1.04 (inactive) | 0.979 (inactive) | 1.04 (inactive)
